Source: PubChem
The list is not random: actives were taken first. Their share in the collection is about 3.7%.
ClpP mod: qHTS Assay for Activators of ClpP; ATP-dependent Clp protease proteolytic subunit (Bacillus subtilis (strain 168)), P80244; Potency, µM (highest dose often 57.5 µM), inactives show top-dose activity change, negative = active; purified B. subtilis ClpP, FRET peptide cleavage, 20 min; 340,000 tested, 1.9% active; active means well fitted falling curve with a large enough effect; inconclusive means small, poorly fitted or top-dose-only effect; inactive means no such curve, though single readings can be large or run the other way; further: potency means the concentration at half of the fitted maximal effect; the source files actives as falling curves though it sought activators and does not explain the sign; nearly all actives have a fitted effect of over 65% in size
Target sequence (P80244 whole entry, looked up): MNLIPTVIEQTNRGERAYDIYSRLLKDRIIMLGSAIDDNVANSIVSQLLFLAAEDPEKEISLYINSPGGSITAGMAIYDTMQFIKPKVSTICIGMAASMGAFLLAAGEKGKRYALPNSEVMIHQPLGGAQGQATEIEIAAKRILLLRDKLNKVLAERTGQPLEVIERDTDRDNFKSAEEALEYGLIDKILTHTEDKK
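FRET quenching reversal measured ClpP activation: 10 microg/mL B. subtilis ClpP at pH 8 with the FRET-FV decapeptide, read at 430 nm after 320 nm excitation. The 20-min minus 0-min signal was scaled between DMSO/no-enzyme wells and ADEP (5.8 microM final).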
miR-21 act: qHTS Assay for Modulators of miRNAs and/orActivators of miR-21; HeLa miR-21 FLuc reporter, luciferase, 48 h; Potency, µM (top dose mostly 38.3 µM), for inactives: at the top dose activity change, positive = activation, usual class: activators; 340,000 tested, under 10 active; AID 2288, 2010;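 further: % of control where 0% means no effect; miR-21 action dims this reporter so a rising signal means less miR-21 action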
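Luminescence from a firefly luciferase reporter carrying a miR-21 binding site downstream, stably expressed under a CMV promoter in HeLa cells that make miR-21 endogenously, reports miRNA modulation after 48 h compound exposure up to approximately 40uM final.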
A549 tox: Nrf2 qHTS screen for inhibitors: counterscreen for cytotoxicity; 390,000 tested, 0.16% active; Potency, µM (highest dose often 46 µM), without a hit: at the highest dose activity change, negative = cytotoxicity, hits mostly inhibitors; A549 ARE-Fluc cells, CellTiter-Fluor viability, 18-24 h; further: potency means the concentration at half of the fitted maximal effect; on the % scale 0 is the no-effect control and ±100 the full control effect
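A549 ARE_Fluc cells in 5% FBS OPTI-MEM were exposed to compounds in concentration-response for 18-24 h at 37 deg C. Viability was read by CellTiter-Fluor fluorescence (Ex 405/Em 525) after 30 min, before the luciferase read.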
Nrf2 block: Nrf2 qHTS screen for inhibitors; 360,000 tested, 2.1% active; Potency, µM (doses to about 46 µM), without a hit: top-dose activity change, negative = inhibition, usual class: inhibitors; A549 ARE-Fluc reporter, luciferase luminescence, 18-24 h; further: potency means the concentration at half of the fitted maximal effect; on the % scale 0 is the no-effect control and ±100 the full control effect; nearly all actives have a fitted effect of over 60% in size
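Two sequential reads on A549 ARE_Fluc cells exposed to compound for 18-24 h: a CellTiter-Fluor fluorescence read for viability, then a luciferase luminescence read for Nrf2/ARE activity.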
TCR activator: Activators of T cell receptors: qHTS campaign; primary human leukocytes, anti-CD3, IL-2 HTRF, 48 h; Potency, µM (titrated, usually from 9.22 µM), inactives show top-dose activation of IL-2 secretion, actives largely listed as activators; 330,000 tested, under 10 active; further: % of control where 0% means no effect
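Readout: HTRF IL-2, Eu-cryptate/d2 antibody pair, 320nm excitation, 665nm emission. Stimulus: a-CD3 beads, no co-stimulation. Cells: primary human leukocytes. Exposure: 48 hr with compound.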
Nrf2 ARE act: qHTS of Nrf2 Activators; AREc32 ARE-luciferase reporter (MCF7-derived line), luminescence, 24 h; Potency, µM (titrated, usually from 46.1 µM), inactives show at the top dose activation, actives largely listed as activators; 410,000 tested, 0.31% active; further: potency means the concentration at half of the fitted maximal effect; % of control where 0% means no effect; nearly all actives have a fitted effect of over 65% in size
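Steps: seed AREc32_Fluc cells (1000/well, 5% FBS OPTI-MEM); incubate overnight at 37 deg C; add 23 nL compound; incubate 24 hr; add Steady-Glo; hold 30 min RT; read luminescence.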
* = called active by the depositor; ? = inconclusive; · = not tested or not shown; [ ] = remark or other dose. Unless noted, the call rests on the fitted dose curve; in most records, active means well fitted curve in the direction sought with a large enough effect; inconclusive means small, poorly fitted or top-dose-only effect, or another doubt; inactive means no such curve, though single readings can be large; an effect the other way counts as inactive or inconclusive.

SMILES	ClpP mod	miR-21 act	A549 tox	Nrf2 block	TCR activator	Nrf2 ARE act
CSc1ccccc1OCc1cc(C(=O)NCCN2CCCC(O)C2)no1 (stereo unspecified)	28µM*	-7%	19%	2%	1%	0%
CN(c1ccccc1)S(=O)(=O)CS(=O)(=O)N(C)c1ccccc1	-3%	·	-1%	-14%	-4%	0%
COc1ccc(C2SCC(=O)N2CCc2ccc(OC)c(OC)c2)cc1 (stereo unspecified)	0%	24%	-14%	23µM*	-7%	0%
N#CC1(NC(=O)COc2ccc3ccc(=O)oc3c2)CCCCC1	35µM*	·	-1%	14%	-4%	-1%
Cc1cc2nc(-c3ccc(NC(=O)C(C)C)cc3)oc2cc1C	31%	-68%	-4%	?	-15%	-1%
COc1ccc(CN2CCN(C(=O)C3CCN(S(=O)(=O)c4cccs4)CC3)CC2)c(OC)c1OC	·	4%	-4%	15µM*	-4%	0%
COc1ccc(Cn2c(=O)[nH]c3cc(C(=O)N4CCN(c5ccccc5F)CC4)ccc3c2=O)cc1	·	3%	2%	-19%	-2%	0%
Nc1c(S(=O)(=O)c2cccs2)c2nc3ccccc3nc2n1CCc1ccccc1	·	19%	·	·	·	·
CCCCN(C(=O)CNC(=O)c1ccco1)C(C(=O)NC1CCCCC1)c1cccnc1 (stereo unspecified)	·	-2%	3%	7%	-1%	0%
CCCCN1C(=O)C(CC(=O)NC2CCCC2)CC(C(=O)N(C(C)C)C(C)C)=C1C (stereo unspecified)	-2%	·	·	·	·	0%
O=C(OCC(=O)N1CCCC1)c1ccccc1C(=O)c1ccccc1	1%	·	0%	?	-5%	3%
COc1cc(OC)cc(-c2nc3cc(C)ccc3o2)c1	25µM*	-64%	-26%	?	2%	?
COc1ccc2nc(C)c(C(N)=O)cc2c1	4%	5%	-10%	4%	-1%	0%
COc1ccc(C(=O)/C(C#N)=N/Nc2ccccc2[N+](=O)[O-])cc1	3%	23%	1%	-9%	4%[46.1 µM]	-1%
CCOc1ccc(S(=O)(=O)Nc2ccc3c(c2)n(C)c(=O)n3C)cc1	·	18%	2%	16µM*	1%	5%
O=C(CSc1ncnc2c1cnn2-c1ccccc1Cl)N1CCN(C(=O)c2ccco2)CC1	-1%	-2%	2%	15µM*	1%	4%
Cc1nn(Cc2ccccc2)c(Cl)c1/C=N/NC(=O)c1cccnc1	-3%	0%	?	?	3%[46.1 µM]	8%
Cc1ccc(CNC(=O)C(C)n2c(=O)cc(C(F)(F)F)c3c(C)nn(C)c32)cc1 (stereo unspecified)	4%	6%	6%	?	·	-1%
COc1ccc(S(=O)(=O)N2CCOCC2)cc1NC(=O)CN(C)Cc1c(F)cccc1Cl	·	7%	-8%	21µM*	-3%	1%
O=c1c2c3nc4ccccc4nc3n(CC3CCCO3)c2ncn1CCc1ccccc1 (stereo unspecified)	4.5µM*	-1%	-3%	·	3%	2%
CSc1nc(SCC(=O)NCc2ccco2)c2c3c(sc2n1)COC(C)(C)C3	-18%	22%	-14%	·	·	6%
O=C(NC1(C(F)(F)F)N=C(c2ccccc2)N(Cc2ccccc2)C1=O)c1ccc(F)cc1 (stereo unspecified)	-1%	7%	?	-15%	·	4%
COc1ccc(C(=O)Nc2nnc(-c3ccc(F)cc3)s2)c(OC)c1	·	-6%	-1%	16µM*	-4%	0%
O=c1[nH]c2cc3c(cc2cc1CN(Cc1nnnn1C1CCCC1)C1CCCC1)OCCO3	32µM*	-13%	-3%	·	·	3%
Cc1cc(O)c(C(=O)Cc2csc(C)n2)c(O)c1	0%	-64%	4%	?	-1%	8%
Cc1cccc(OCC(=O)N/N=C/C=C/c2ccco2)c1	0%	9%	-1%	12%	4%[46.1 µM]	22µM*
